A selection: hits, their analogues and other compounds. The true share with any hit is near 21%.
CYP2C9 inh = blocks human cytochrome P450 2C9; 96,000 compounds, 20% hits; CYP2C9 Supersomes, luciferin-H conversion, luminescence; AID 777; inhibition, % at 5 µM; P11712;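 active = blocking of liver enzyme CYP2C9 beyond about 50% at 5 µM, limit read from the data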
CYP2C9 activ = CYP2C9 (human) activation | P11712 | recombinant CYP2C9, luciferin-H conversion, luminescence; active compounds read high; factor 1 = untreated enzyme, 0 = blocked | activation factor at 5 µM | 96,000 compounds, 1.4% hits | AID 1024;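 active = activation factor of 2 or more for CYP2C9 at a 5 µM dose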
CYP2C19 act = cytochrome P450 2C19 (human) activation; P33261; recombinant CYP2C19, luciferin-H EGE luminescence; active compounds read high; 0 = fully inhibited enzyme, 1 = untreated enzyme; activation factor at 5 µM; 96,000 tested, under 10 active;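 active = activation factor of at least 2 at 5 µM in the primary screen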
Target sequence (P33261 whole entry, looked up): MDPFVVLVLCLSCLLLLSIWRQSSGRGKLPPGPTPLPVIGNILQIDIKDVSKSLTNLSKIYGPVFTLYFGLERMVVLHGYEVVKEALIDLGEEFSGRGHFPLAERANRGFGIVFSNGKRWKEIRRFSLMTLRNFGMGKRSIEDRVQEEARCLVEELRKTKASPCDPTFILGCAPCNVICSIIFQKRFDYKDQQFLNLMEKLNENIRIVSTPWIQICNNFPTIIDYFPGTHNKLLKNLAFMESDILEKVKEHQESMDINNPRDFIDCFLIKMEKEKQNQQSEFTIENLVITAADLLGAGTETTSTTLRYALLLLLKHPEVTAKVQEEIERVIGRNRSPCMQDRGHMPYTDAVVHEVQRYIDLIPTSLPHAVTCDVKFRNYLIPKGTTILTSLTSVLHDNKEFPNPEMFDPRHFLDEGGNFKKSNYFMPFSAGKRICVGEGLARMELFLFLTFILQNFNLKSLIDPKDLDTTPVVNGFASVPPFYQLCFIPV
MRP1 act = activates MRP-1; H69AR cells + doxorubicin, viability rescue, CellTiter-Glo; viability increase, % at 10 µM; 140,000 compounds, 0.61% hits;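 active = viability gain under doxorubicin at or above a set limit, the compound median plus 3 SD, cut at about 4.7% in these data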;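 also: MRP-1 overexpressing cells given doxorubicin 25 µM after compound pretreatment; 18-22 h compound pretreatment then 72 h with doxorubicin before readout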
MRP reversal = reverses drug resistance mediated by MRP | differential viability (reversal), % at 10 µM | 85,000 compounds, 0.04% hits | H69AR cells + 2 uM doxorubicin, CellTiter-Glo, 72 h | AID 602;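 active = viability drop by adding the cancer drug above about 55%, with treated viability meeting a 40% cutoff, limit read from the data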;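 also: larger differential means the compound sensitizes cells more to doxorubicin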
CYP2C19 inh = inhibitors of human CYP2C19. CYP2C19 Supersomes, luciferin-H EGE luminescence, 30 min. inhibition, % at 5 µM. 96,000 compounds, 21% hits. P33261;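 active = CYP2C19 inhibition above a set limit at 5 µM in the primary screen, cut at about 50% in these data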
Each line names hits and unclear results; the compound was inactive in the other large screens.

CCSc1nc(O)c(Cc2ccccc2)c(=O)[nH]1	none
O=C(CSc1nc2ccccc2s1)N1CCOCC1	CYP2C19 inh 78
O=C(NCC1COc2ccccc2O1)C1CCCN(S(=O)(=O)c2cccc3cccnc23)C1 (centres undefined)	CYP2C19 inh 75
Cc1ccc(NC(=O)CSc2nnc(NC(=O)c3ccc(S(=O)(=O)N4CCOCC4)cc3)s2)cc1	none (no result: CYP2C9 inh, CYP2C9 activ, CYP2C19 act, MRP reversal, CYP2C19 inh)
CCc1nc(N)c(C#N)c(-c2cccnc2)c1C	none
COc1ccccc1C(=O)Nc1sc2c(c1C(=O)NCc1ccco1)CCCC2	CYP2C9 inh 84.0
COc1ccc(OC(=O)c2cnn(-c3ccccc3)c2C)cc1	none (no result: MRP reversal)
CCOC(=O)C(Cc1ccc(O)cc1)NC(=O)CNC(=O)C(CC(C)C)NC(=O)OC(C)(C)C (centres undefined)	none (no result: CYP2C9 inh, CYP2C9 activ, CYP2C19 act, MRP reversal, CYP2C19 inh)
CCOC(=O)C1=C(C)OC(N)=C(C#N)C1c1ccc(OC)c(CSc2ccccn2)c1 (centres undefined)	none (no result: CYP2C9 inh, CYP2C9 activ, CYP2C19 act, MRP reversal, CYP2C19 inh)
O=C(NCCc1c[nH]c2ccccc12)C(=O)NCC(c1ccco1)N1CCN(c2ccccc2F)CC1 (centres undefined)	none (no result: CYP2C9 inh, CYP2C9 activ, CYP2C19 act, MRP reversal, CYP2C19 inh)
CCOc1ccc2[nH]c(=O)c(C(c3nnnn3CC3CCCO3)N3CCc4ccccc4C3)cc2c1 (centres undefined)	CYP2C9 inh 68, CYP2C19 inh 50
Cc1nn(C)c(C(=O)Nc2cccc(CN3CCOCC3)c2)c1Br	none (no result: CYP2C9 inh, CYP2C9 activ, CYP2C19 act, MRP reversal, CYP2C19 inh)
CC(C)OC(=O)CCCN1C(=O)c2ccc(N)cc2C1=O	CYP2C19 inh 74.3 (no result: MRP reversal)
O=C(Cn1cnc([N+](=O)[O-])c1)NC1CCCC1	none (no result: CYP2C9 inh, CYP2C9 activ, CYP2C19 act, MRP reversal, CYP2C19 inh)
O=C(OCc1nnc(-c2ccccc2)o1)c1ccc2c(c1)OCCO2	CYP2C9 inh 57.9
Nc1ccc(CCc2nc3ccccc3o2)cc1	CYP2C9 inh 75.9, CYP2C19 inh 96.0
CC1(C)C(=O)OC(C(=O)c2ccccc2)C2(CCCCC2)C1=O (centres undefined)	none (no result: CYP2C9 inh, CYP2C9 activ, CYP2C19 act, MRP reversal, CYP2C19 inh)
CCN(CC)c1ccc(C(=O)Nc2cccc(F)c2)cc1	CYP2C19 inh 64.2
O=S(=O)(c1ccc(C2CCCCC2)cc1)N1CCCC1	none
Clc1ccc(-n2cccc2/C=N/n2cnnc2)cc1	CYP2C9 inh 56, CYP2C19 inh 57
O=C(c1ccco1)N1CCN(C(=O)C2CCN(S(=O)(=O)Cc3ccccc3)CC2)CC1	none
O=C(CCSc1nnc(-c2ccncc2)o1)Nc1cccc2ccccc12	none (no result: CYP2C9 inh, CYP2C9 activ, CYP2C19 act, CYP2C19 inh)
Cc1ccc(-c2nc3ncccn3c2Nc2ccc3c(c2)OCCO3)o1	CYP2C9 inh 53
COc1cccc(/C=N/NC(=O)c2c(-c3ccccc3)noc2C)c1	CYP2C9 inh 67, CYP2C19 inh 50 (no result: MRP reversal)
O=C(Nc1cccc(-c2nc3ncccc3o2)c1)c1cc2ccccc2o1	CYP2C9 inh 89.0
CC1(C)OC(C)(C)/C(=C/Nc2ccccc2)C1=O	none (no result: CYP2C9 inh, CYP2C9 activ, CYP2C19 act, MRP reversal, CYP2C19 inh)
O=C(O)CC1=C(c2ccc(F)cc2)CCC1=O	none (no result: CYP2C9 inh, CYP2C9 activ, CYP2C19 act, MRP reversal, CYP2C19 inh)
COc1cc2c(cc1OC)C(=NCCC(=O)O)NC(C)(C)C2	none (no result: CYP2C9 inh, CYP2C9 activ, CYP2C19 act, MRP1 act, CYP2C19 inh)
O=C1c2ccccc2C(=O)N1CCCOc1ccccc1	CYP2C19 inh 85
O=C(CCNS(=O)(=O)c1cccc2nonc12)N1CCN(c2cccc(Cl)c2)CC1	CYP2C19 inh 68
CCSc1nc(-c2ccccc2)c(C#N)c(=O)[nH]1	none
O=C(Nc1nc(-c2cc(Cl)sc2Cl)cs1)c1cccs1	CYP2C9 inh 83
CCOC(=O)C1CCCN(Cc2ccccc2F)C1 (centres undefined)	CYP2C19 inh 75
CC1CN(c2nc3ccccn3c(=O)c2/C=C(\C#N)S(=O)(=O)c2ccccc2)CC(C)O1 (centres undefined)	CYP2C9 inh 84, CYP2C19 inh 85
Cc1ccc(NC(=O)CCn2cccc2)cc1F	CYP2C9 inh 61.3, CYP2C19 inh 95.8
COc1ccc(-n2c(C)nc(=O)c(-c3ccccc3)c2C)cc1	MRP1 act 8.2 (no result: CYP2C9 inh, CYP2C9 activ, CYP2C19 act, CYP2C19 inh)
COc1ccccc1NC(=O)C(C)NS(=O)(=O)c1ccc(Cl)cc1 (centres undefined)	CYP2C9 activ 3.4, CYP2C19 inh 74
O=C(COc1cccc(NC(=O)c2cccc([N+](=O)[O-])c2)c1)c1ccc(Br)cc1	CYP2C9 inh 66 (no result: MRP reversal)
Nn1c(Cc2cccc3ccccc23)nnc1SCCOc1ccc(F)cc1	none (no result: CYP2C9 inh, CYP2C9 activ, CYP2C19 act, MRP reversal, CYP2C19 inh)

Screening results: PubChem, several laboratories
